KB-3-1 cytotox = kills parental KB-3-1 adenocarcinoma cells; AID 1347075; Potency, µM (titrated, usually from 46.1 µM), most hits filed as cytotoxic; KB-3-1 viability, CellTiter-Glo ATP luminescence, 72 h; hit rate 1.4% among 400,000; note: nearly all actives have a fitted effect of over 60% in size
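Multi-concentration cytotoxicity screen in KB-3-1 cells grown in DMEM lacking phenol red with 10% FBS. After 72 h at 37 °C with compound, ATP-dependent luminescence was recorded.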
HT1080-NT tox = kills 2HG-producing HT-1080-NT fibrosarcoma cells. hit rate 1.6% among 360,000. HT-1080-NT fibrosarcoma viability, CellTiter-Glo ATP luminescence, 48 h. Potency, µM (highest dose often 46.1 µM), most hits filed as cytotoxic;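 note: NT is the 2HG producing partner of a matched IDH1 knockdown line; nearly all actives have a fitted effect of over 55% in size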
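Luminescent CellTiter-Glo readout after 48 hours of compound exposure at 37 degrees C defined viability of HT-1080-NT cells. Activity was normalized to DMSO wells and cell-free media wells; concentration-response curves were fitted and assigned curve classes.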
KB-V1 cytotox = KB-V1 MDR subline cytotoxicity | KB-V1 MDR cells viability, CellTiter-Glo, 72 h | Potency, µM (series often up to 46.1 µM), most hits filed as cytotoxic | hit rate 3.4% among 400,000 | AID 1347076; note: nearly all actives have a fitted effect of over 60% in size
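qHTS viability screen in drug-selected KB-V1 MDR cells: 72 h compound treatment at 37 degrees C, ATP luminescence end point.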
DT40 TDP1 CPT = DT40-hTDP1 cell growth loss with CPT; AID 686979; hit rate 12% among 420,000; Potency, µM (highest dose often 46.2 µM), actives largely listed as inhibitors; chicken DT40 Tdp1-/-;hTDP1 cells + 20 nM CPT, ATP luminescence, 48 h; note: nearly all actives have a fitted effect of over 55% in size
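Chicken DT40 Tdp1-/- cells complemented with human TDP1, 400 cells/well, exposed to compounds plus 20 nM camptothecin for at least 48 h at 37 C; viability read as ATP content by CellTiter-Glo luminescence.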
TDP1 cell noCPT = qHTS for Inhibitors of human tyrosyl-DNA phosphodiesterase 1 (TDP1): qHTS in cells in absence of CPT; hit rate 15% among 420,000; DT40 Tdp1-/- hTDP1 cells, no CPT, ATP luminescence, 48 h; Potency, µM (top dose mostly 46.2 µM), most hits filed as inhibitors; note: nearly all actives have a fitted effect of over 55% in size
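Growth kinetics read by CellTiter-Glo luminescence after ≥48 hr at 37 °C. Cells: DT40 Tdp1-/- stably carrying human TDP1, 400 per well, compound exposure in the absence of CPT (DMSO vehicle).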
HT1080 IDH1KD tx = toxicity to HT-1080 IDH1 knockdown cells (counter line); Potency, µM (highest dose often 46.1 µM), usual class: cytotoxic; HT-1080 IDH1 knockdown viability, ATP luminescence, 48 h; hit rate 2% among 360,000
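In this qHTS, HT-1080 cells depleted of IDH1 are exposed for 48 h at 37 °C to compound titrations. Toxicity is scored from CellTiter-Glo luminescence, with DMSO as full viability and medium alone as none.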
A number is an active result; [ ] = another dose, or the depositor's remark. Compounds with a hit are over-represented: about 19% of the library has one in this group of screens. Calls come from the whole dose curve; as a rule, active = well fitted curve in the direction sought with a large enough effect; inconclusive = small, poorly fitted or top-dose-only effect, or another doubt; inactive = no such curve, though single readings can be large; an effect the other way counts as inactive or inconclusive.

For CN(NS(=O)(=O)c1ccc(Br)cc1)c1nc(C(F)(F)F)nc2ccccc12 the results were KB-3-1 cytotox inconclusive, HT1080-NT tox inconclusive, KB-V1 cytotox inconclusive, DT40 TDP1 CPT 23µM, TDP1 cell noCPT inconclusive and HT1080 IDH1KD tx 18µM.
Cn1c(=O)c2c(nc(SCC(=O)N3CCCCCC3)n2C)n(C)c1=O was read as KB-3-1 cytotox inactive, HT1080-NT tox inactive, KB-V1 cytotox 15µM, DT40 TDP1 CPT inactive, TDP1 cell noCPT inactive and HT1080 IDH1KD tx inactive.
`Cc1c(C(=O)NCc2cccc(Cl)c2)sc2nc3n(c(=O)c12)CCCC3` gave KB-3-1 cytotox inactive, KB-V1 cytotox inactive, DT40 TDP1 CPT inconclusive and TDP1 cell noCPT inconclusive.
`O=C1COc2cc(S(=O)(=O)CCC(=O)N3CCCCC3)c(Cl)cc2N1` gave KB-3-1 cytotox inactive, HT1080-NT tox inactive, KB-V1 cytotox inactive, DT40 TDP1 CPT inactive, TDP1 cell noCPT inactive and HT1080 IDH1KD tx inactive.
Screening [N-]=[N+]=N[C@@H](CCN1CC[C@H](NC(=O)OCc2ccccc2)CCC1=O)c1ccccc1 returned KB-3-1 cytotox inactive, HT1080-NT tox inactive, KB-V1 cytotox inconclusive, DT40 TDP1 CPT inconclusive, TDP1 cell noCPT inconclusive and HT1080 IDH1KD tx inactive.
For O=C1CCCC(=O)N1c1ccc(N2CCOCC2)c([N+](=O)[O-])c1 the results were KB-3-1 cytotox inactive, HT1080-NT tox inactive, KB-V1 cytotox inactive, DT40 TDP1 CPT inactive, TDP1 cell noCPT inactive and HT1080 IDH1KD tx inactive.
CCOC(=O)C1(CCOC)CCN(Cc2ccncc2)CC1 was read as KB-3-1 cytotox inactive, HT1080-NT tox inactive, KB-V1 cytotox inactive, DT40 TDP1 CPT inactive, TDP1 cell noCPT inactive and HT1080 IDH1KD tx inactive.
`CN1CCC(NC(=O)c2cc(-c3cccc(Br)c3)nc3ccccc23)CC1` gave KB-3-1 cytotox inconclusive, HT1080-NT tox 21µM, KB-V1 cytotox inactive, DT40 TDP1 CPT inconclusive, TDP1 cell noCPT inconclusive and HT1080 IDH1KD tx 21µM.
For O=C1c2ccccc2-c2nnc(-c3ccc(F)cc3)cc21 the results were KB-3-1 cytotox inconclusive, HT1080-NT tox inactive, KB-V1 cytotox inactive, DT40 TDP1 CPT inconclusive, TDP1 cell noCPT 9.2µM and HT1080 IDH1KD tx inactive.
For CCNC(=O)C1(C)CCCCN1Cc1ccc(C#N)cc1 (stereo unspecified) the results were KB-3-1 cytotox inactive, HT1080-NT tox inactive, KB-V1 cytotox inactive, DT40 TDP1 CPT inconclusive, TDP1 cell noCPT inconclusive and HT1080 IDH1KD tx inactive.
O=C(CN1CCN(C(=O)c2ccco2)CC1)Nc1ccc(F)cc1F was read as KB-3-1 cytotox inactive, HT1080-NT tox inactive, KB-V1 cytotox inactive, DT40 TDP1 CPT inactive, TDP1 cell noCPT inactive and HT1080 IDH1KD tx inactive.
Screening Cc1ccc(C)c(OCC(=O)N(Cc2ccccc2)c2c(N)n(Cc3ccccc3)c(=O)[nH]c2=O)c1 returned KB-3-1 cytotox inactive, HT1080-NT tox inactive, KB-V1 cytotox inconclusive, DT40 TDP1 CPT inactive, TDP1 cell noCPT inactive and HT1080 IDH1KD tx inactive.
`Cc1oc2c(cc(NS(=O)(=O)c3ccc(Br)cc3)c3ccccc32)c1C(=O)OCc1ccccc1` gave KB-3-1 cytotox inactive, KB-V1 cytotox inactive, DT40 TDP1 CPT inconclusive and TDP1 cell noCPT inconclusive.
For Cc1ccc(CN(Cc2ccco2)C(=O)COc2ccc(Cl)cc2Cl)cc1 the results were KB-3-1 cytotox inactive, KB-V1 cytotox inconclusive, DT40 TDP1 CPT inconclusive and TDP1 cell noCPT 18µM.
Screening Cc1cc(C(=O)N/N=C/c2ccc[nH]2)no1 returned KB-3-1 cytotox inactive, HT1080-NT tox inactive, KB-V1 cytotox inactive, DT40 TDP1 CPT inconclusive, TDP1 cell noCPT 18.4µM and HT1080 IDH1KD tx inactive.
For COc1ccc(OC)c2c(=S)c3ccccc3[nH]c12 the results were DT40 TDP1 CPT 24µM and TDP1 cell noCPT inconclusive.
Screening Cc1ccc(-c2nc(CS(=O)(=O)CC(=O)N3CCN(c4cccc(C)c4C)CC3)c(C)o2)cc1 returned KB-3-1 cytotox inactive, KB-V1 cytotox inactive, DT40 TDP1 CPT inconclusive and TDP1 cell noCPT inconclusive.
For CCOC(=O)c1cc(-c2ccc(C)cc2)n(CC(=O)NC2CCCCCC2)c1C the results were KB-3-1 cytotox inconclusive, KB-V1 cytotox inactive, DT40 TDP1 CPT 23µM and TDP1 cell noCPT inconclusive.
Screening COc1ccc(CCNC(=O)C(C)n2nc(C)c3c(C)n(-c4ccc(C)cc4)nc3c2=O)c(OC)c1 (stereo unspecified) returned KB-3-1 cytotox inactive, HT1080-NT tox 20.6µM, KB-V1 cytotox inactive, DT40 TDP1 CPT 23.1µM, TDP1 cell noCPT inconclusive and HT1080 IDH1KD tx inactive.
Screening CCOC(=O)Nc1ccc2c(c1)N(C(=O)CCN(CC)CC)c1ccccc1S2=O (stereo unspecified) returned KB-3-1 cytotox inconclusive, HT1080-NT tox 16.4µM, KB-V1 cytotox inactive, DT40 TDP1 CPT 2.59µM, TDP1 cell noCPT 3.66µM and HT1080 IDH1KD tx 25.9µM.
CN(C)c1nc(NCc2ccccc2)nc(N/N=C/c2cccc(Br)c2)n1 was read as KB-3-1 cytotox inactive, HT1080-NT tox inactive, KB-V1 cytotox inconclusive, DT40 TDP1 CPT 5.8µM, TDP1 cell noCPT 7.3µM and HT1080 IDH1KD tx inconclusive.
For O=C1NN(c2ccccc2)C(=O)/C1=C/c1coc2ccccc2c1=O the results were KB-3-1 cytotox inconclusive, HT1080-NT tox inactive, KB-V1 cytotox inactive, DT40 TDP1 CPT inconclusive, TDP1 cell noCPT inconclusive and HT1080 IDH1KD tx inactive.
Screening CCCc1cc(=O)[nH]c(SCC(=O)N2CCN(S(=O)(=O)c3ccc(C)cc3)C2)n1 returned KB-3-1 cytotox inactive, HT1080-NT tox inactive, KB-V1 cytotox inactive, DT40 TDP1 CPT inactive, TDP1 cell noCPT inactive and HT1080 IDH1KD tx inactive.
O=C(Nc1ccc(S(=O)(=O)NC2CCCCC2)cc1)c1ccc(Br)o1 was read as KB-3-1 cytotox inconclusive, HT1080-NT tox inactive, KB-V1 cytotox inconclusive, DT40 TDP1 CPT inconclusive, TDP1 cell noCPT inconclusive and HT1080 IDH1KD tx inconclusive.
COc1cc(CN2CCC(Cc3ccccc3)CC2)cc([N+](=O)[O-])c1O was read as KB-3-1 cytotox inactive, HT1080-NT tox inactive, KB-V1 cytotox inactive, DT40 TDP1 CPT inactive, TDP1 cell noCPT inactive and HT1080 IDH1KD tx inactive.
For CCOc1ccc(C(=O)Nc2cc(C)ccn2)cc1 the results were KB-3-1 cytotox inconclusive, HT1080-NT tox inconclusive, KB-V1 cytotox 13µM, DT40 TDP1 CPT 7.3µM, TDP1 cell noCPT 23µM and HT1080 IDH1KD tx 12µM.
